Test results published in PubChem BioAssay AID2551 (National Center for Advancing Translational Sciences (NCATS), 2010).
The whole screen tested about 310,000 compounds, of which about 17,000 (5.5%) were called active. Inconclusive results (about 11%) are left out. Shown is part of a subset that was picked to be rich in actives. Values without a mark were called inactive. Calls come from the whole dose curve; as a rule, active = well fitted inhibition curve with a large enough effect; inconclusive = small, poorly fitted or top-dose-only effect, or effect the other way; inactive = no such curve, though single readings can be large or run the other way.

target: Nuclear receptor ROR-gamma (Mus musculus) (UniProt P51450); test: qHTS for inhibitors of ROR gamma transcriptional activity; details: Drosophila S2 Gal4-RORgamma UAS-luciferase reporter, 20 h; series mostly up to 53.6 µM; activity change, negative = inhibition: at the top concentration; note: nearly all actives have a fitted effect of over 60% in size
Outline: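 A Gal4/UAS one-hybrid system in insect cells: metallothionein-promoter Gal4–ROR gamma fusion plus Photinus luciferase reporter. Copper sulfate 700 uM final, 20 hr ambient incubation, luminescent detection after 10 min with reagent.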
% is set by controls: 0 for no effect and ±100 for the full control effect; potency is the fitted concentration of half-maximal effect.

Chain of Nuclear receptor ROR-gamma (Mus musculus) (P51450 whole entry, looked up, the tested form may be a part): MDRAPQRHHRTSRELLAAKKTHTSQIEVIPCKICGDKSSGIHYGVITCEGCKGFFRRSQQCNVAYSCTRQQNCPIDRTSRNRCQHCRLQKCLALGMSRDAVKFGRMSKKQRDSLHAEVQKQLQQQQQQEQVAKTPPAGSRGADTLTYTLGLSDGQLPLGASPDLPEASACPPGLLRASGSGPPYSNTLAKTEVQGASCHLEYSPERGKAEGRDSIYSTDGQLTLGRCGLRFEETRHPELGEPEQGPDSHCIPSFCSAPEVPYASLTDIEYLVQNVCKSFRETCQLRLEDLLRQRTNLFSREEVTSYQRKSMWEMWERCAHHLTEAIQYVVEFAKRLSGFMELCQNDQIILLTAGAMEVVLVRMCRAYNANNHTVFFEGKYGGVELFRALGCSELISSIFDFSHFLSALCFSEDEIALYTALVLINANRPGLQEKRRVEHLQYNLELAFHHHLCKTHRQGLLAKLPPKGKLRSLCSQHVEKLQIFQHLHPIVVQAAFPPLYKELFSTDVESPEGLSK

Compound	activity change, negative = inhibition	Potency
O=C(N/N=C/c1sc(N2CCCCC2)nc1-c1cccs1)c1cccnc1	–	7.94 µM (active)
COC(=O)[C@@H]1CCCN1C(=O)c1cc(COc2cccc3cccnc23)on1	-12.3%	–
CCOC(=O)c1c(NC(=S)Nc2ccccc2C)sc2c1CCC2	–	3.55 µM (active)
Nc1nc(Nc2ccccc2F)nc(NC2CCCCC2)c1[N+](=O)[O-]	16.6%	–
Cc1ccc(NC(=O)OCCNC(=O)c2ccncc2)cc1	16.2%	–
Cc1cnc(CNc2nc(-c3cccnc3)nc3ccccc23)cn1	-27.6%	–
Cc1ccc(S(=O)(=O)NCC(=O)N2CCOCCOCCOCCOCC2)cc1	-12.4%	–
COc1ccc(S(=O)(=O)Nc2ccccc2C(=O)N2CCCC2)cc1C	17.8%	–
NC(=O)c1oc2ccccc2c1NC(=O)Cc1ccccc1	-17.9% [at 1.91 µM]	–
CCC1Oc2ccccc2N(CC(=O)NCCCN2CCN(CC)CC2)C1=O (centres undefined)	1.84%	–
COCCCC1CCN(C(=O)C2CCC(=O)N(C3CCCCCC3)C2)CC1 (centres undefined)	1.67%	–
Cn1cc(CCC(=O)NC2CC2)c2ccccc21	-22.2%	–
O=C(O)c1ccc(/C=N/NC(=S)NCc2ccccc2)cc1	-12%	–
Cc1cccc(NC(=O)c2ccc(OCC(=O)NCc3ccccc3)cc2)c1C	1.17%	–
COc1ccc2c(C)c(CCC(=O)NC3CC3)c(=O)oc2c1C	7.24%	–
Cc1ccc2c(c1)c1ncnc(N3CCc4ccccc4C3)c1n2C	–	15.8 µM (active)
CC(=O)c1c(N2CCN(c3ccc(F)cc3)CC2)nc(=S)n(-c2ccccc2)c1C	–	14.1 µM (active)
COc1ccc(C)cc1NC(=O)CNCc1cccs1	26.6%	–
COC(=O)C1=C(O)/C(=C/c2ccc(OCC(=O)Nc3ccccc3)cc2)N=C1C	1.63%	–
COc1ccc(CCNC(=O)CS(=O)(=O)Cc2nc(-c3ccc(C)cc3)oc2C)cc1OC	-11.7%	–
CCCNC(=O)c1cnc(-c2ccccc2)nc1-c1ccccc1	-6.75%	–
C[C@H](NC(=O)C1CCN(S(=O)(=O)c2ccccc2)CC1)C(=O)NCc1ccccc1	-4.29%	–

Compound	activity change, negative = inhibition	Potency
CCc1cccc(C)c1NC(=S)N(CCCN1CCN(C)CC1)Cc1cccs1	-5.96%	–
O=C(O)CCn1c(O)c(C=C2N=c3ccccc3=N2)sc1=S	–	0.794 µM (active)
COC(=O)[C@@H]1CC(O)CN1C(=O)C12CC3CC(CC(C3)C1)C2 (some centres undefined)	-2.86%	–
CCC(C)(C)NC(=O)C(c1ccc(OC)cc1)N(C(=O)CCC(=O)Nc1cc(C)on1)c1ccc(OC)cc1OC (centres undefined)	40.9%	–
CCCCC[C@H]1CN(C2CCCCC2)C(=O)[C@@H]1CC(=O)NCc1ccc(OC)cc1	30.1%	–
c1ccc(NCc2cccc3ccccc23)nc1	15.3%	–
COc1ccc(NC(=O)c2cc(-c3ccc(C)cc3)on2)cc1	-15.9%	–
O=C(O)c1[nH]c2ccccc2c1C(c1cccc(O)c1)c1c(C(=O)O)[nH]c2ccccc12	-7.71%	–
COC(=O)Cn1cc(C(=O)c2cccs2)c2ccccc21	23.9%	–
COc1ccc(OC)c(NC(=O)C2CCCN2S(=O)(=O)c2cccc3nsnc23)c1 (centres undefined)	-27.5%	–
c1cncc(-c2nc(N3CCNCC3)c3ccccc3n2)c1	14.8%	–
NC(=O)c1c(Nc2nc3c(F)cccc3s2)sc2c1CCCC2	–	12.6 µM (active)
COc1ccc(CN2CCN(Cc3ccc(OC)c(OC)c3OC)CC2)cc1	-0.466%	–
Cn1nc(-c2ccccc2)c2cc([N+](=O)[O-])ccc21	-15.4%	–
COc1ccccc1CC(=O)NCCc1c[nH]c2ccccc12	10.5%	–
Cc1ccc2[nH]c(=O)c(CN(C)S(=O)(=O)c3cccc4nonc34)cc2c1	7.54%	–
CCC1Sc2ccc(S(=O)(=O)CCC(=O)NCc3cccs3)cc2NC1=O (centres undefined)	20.9%	–
CC(C)CCN1NC2(CCC(C)CC2)NC1=S (centres undefined)	–	7.08 µM (active)
COc1ccc(C(=O)NC2CC(C)(C)Cc3c2cnn3-c2ccccc2C)o1 (centres undefined)	0.707%	–
CCn1c(/C=C/c2ccc([N+](=O)[O-])o2)nc2ccccc2c1=O	–	7.94 µM (active)
C=CCNC(=S)N/N=C/c1ccc(OCc2ccccc2)cc1	-11.3%	–
Cc1nn(Cc2ccc(C(=O)N3N=C(C(F)F)CC3(O)C(F)F)cc2)c(C)c1[N+](=O)[O-] (centres undefined)	–	12.6 µM (active)
